Data on seven sequences can be found in the supplement of paper PMC6555819.

Holding throughout (assay): PBM binding z-score (relative to random genomic background probes); higher = stronger binding; sequences stand for … in GC…GCGATTGACAGCGTAGAATGAAGG
For experiment [1], the system named is PPARg:RXRa DBDmut IVT, anti-RXR (DBD mutation: RXRa K156A/R161A, NR concentration 270 nM, RXRa partner concentration 90 nM). In a few lines: (§1)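 Custom Agilent 4×180K protein-binding microarrays carried double-stranded probes. Their 34-nt variable regions held direct-repeat seeds, single-nucleotide variants, half-site ablations and random human genomic background sequences. Arrays were incubated 1 h with ligand-free nuclear receptor dimers in PBS pH 7.4, 2% milk, 0.02% Triton X-100, 1 mM DTT, 0.2 mg/mL BSA and 0.4 mg/ml salmon testes DNA. Antibodies against each partner (one per run) detected binding, and scanned fluorescence was regression-normalized. Binding z-scores use random background probes as reference.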

Experiment [2] relates to PPARg:RXRa IVT, anti-PPARg (NR concentration 270 nM, RXRa partner concentration 90 nM). In a few lines:
as §1

Experiment [3] has as its system PPARg DBDmut:RXRa IVT, anti-PPARg (DBD mutation: PPARg1 K132A/R137A, NR concentration 270 nM, RXRa partner concentration 90 nM). The method in brief: as §1
Experiment [4] concerns PPARg DBDmut IVT, anti-PPARg (DBD mutation: PPARg1 K132A/R137A, NR concentration 270 nM). The method in brief: as §1
Experiment [5] has as its system PPARg homodimer (NR concentration 180 nM). The method in brief: as §1
In experiment [6] the test system is PXR:RXRa (NR concentration 270 nM, RXRa partner concentration 90 nM). The method in brief:
as §1

The test system of experiment [7] is PXR homodimer (NR concentration 270 nM). In a few lines:
as §1

Experiment [8] concerns RARa:RXR (NR concentration 270 nM, RXRa partner concentration 90 nM). The method in brief: as §1
Experiment [9] has as its system RARa homodimer (NR concentration 270 nM). In a few lines:
as §1

Experiment [10] relates to RARb:RXRa (NR concentration 270 nM, RXRa partner concentration 90 nM). The method in brief: as §1
Experiment [11] deals with RARb homodimer (NR concentration 270 nM). The method in brief:
as §1

Experiment [12] has as its system RARg:RXRa (NR concentration 270 nM, RXRa partner concentration 90 nM). In a few lines:
as §1

Experiment [13] deals with RARg homodimer (NR concentration 270 nM). The method in brief:
as §1

The subject of experiment [14] is RXRa DBDmut IVT, anti-RXR (DBD mutation: RXRa K156A/R161A, NR concentration 90 nM). The method in brief: as §1
Experiment [15] relates to RXRa homodimer (NR concentration 180 nM). The method in brief: as §1
The test system of experiment [16] is THRa:RXRa (NR concentration 90 nM, RXRa partner concentration 90 nM). In a few lines:
as §1

Experiment [17] has as its system THRa homodimer (NR concentration 90 nM). In a few lines:
as §1

Experiment [18] concerns VDR homodimer (NR concentration 270 nM). The method in brief:
as §1

On to TAGCCTAGGTCATTAAGGGGCCAGTATAGAAAGC, for which the PBM binding z-score is 1.56 in experiment [1]; 2.58 in experiment [2]; 0.422 in [3]; 0.198 in experiment [4]; 0.937 in experiment [5]; 1.36 in [6]. Moreover, the PBM binding z-score is -0.202 in experiment [7]; 2.18 in experiment [8]; 0.00876 in experiment [9]; 3.64 in experiment [10]; 3.1 in experiment [11]; 5.12 in [12]. Further, the PBM binding z-score worked out at 3.99 in [13]; 1.36 in [14]; 2.52 in experiment [15]; 2.9 in [16]; 0.623 in [17]; 0.937 in experiment [18].
As for TTACCAAGGTGAAGGTGGTTGATCCCTCTGTAGA, the PBM binding z-score in experiment [1] was 1.73; in experiment [2], 2.52; in experiment [3], -0.348; in experiment [4], -0.272; in experiment [5] it was 0.43; in experiment [6], 0.325. In addition, the PBM binding z-score in experiment [7] is -0.346; in [8] it was 0.45; in experiment [9], -0.245; in experiment [10], 1.37; in [11] it was 0.653; in experiment [12], 0.26. For the same sequence, the PBM binding z-score is 0.431 in experiment [13]; -0.51 in experiment [14]; 0.689 in experiment [15]; 1.78 in experiment [16]; 0.829 in experiment [17]; -0.454 in experiment [18].
For GCTCCGAGGACAAGGTCAGAGCTTTGTCCGTAGA, the PBM binding z-score in experiment [1] is 0.525; in experiment [2], 0.632; in experiment [3] it was -1.51; in experiment [4] it was -1.01; in experiment [5], 0.305; in experiment [6] it was 1.55. The PBM binding z-score was -0.543 in experiment [7]; 1.76 in experiment [8]; -0.762 in [9]; 3.33 in [10]; 3.24 in experiment [11]; 3.01 in [12]. Also, the PBM binding z-score in experiment [13] came out at 3.47; in experiment [14], 1.05; in experiment [15], 2.25; in experiment [16], 3.55; in [17], 2.3; in [18] it was 0.674.
With ATCTCTAGGTAACCAAGTTAAGTGAATGCCGAAC, the PBM binding z-score in experiment [1] is 3.43; in experiment [2], 2.78; in [3] it was 0.758; in experiment [4] it was 1.07; in experiment [5], 0.347; in experiment [6] it was 0.282. For the same sequence, the PBM binding z-score amounted to 0.739 in [7]; 0.368 in [8]; 1.13 in experiment [9]; 0.317 in experiment [10]; 0.215 in experiment [11]; 0.245 in experiment [12]. Moreover, the PBM binding z-score was 0.306 in [13]; -0.119 in experiment [14]; 0.154 in [15]; 0.825 in experiment [16]; 0.542 in [17]; -0.108 in [18].
For the sequence GCTTGTAGATCAAGGTTAGGAAAGACTAAGCTAA, the PBM binding z-score in [1] was 1.45; in experiment [2] it was 0.637; in experiment [3], -0.619; in [4] it was 0.0428; in experiment [5], -0.189; in experiment [6], -0.276. In addition, the PBM binding z-score in [7] is -0.422; in experiment [8] it was -0.0199; in [9], -0.3; in [10] it was 0.336; in [11], -0.185; in [12], -0.139. Moreover, the PBM binding z-score was -0.0948 in [13]; -0.199 in experiment [14]; 0.0572 in experiment [15]; 0.576 in [16]; -0.327 in experiment [17]; -0.0771 in experiment [18].
On to TCTCGGAGGACACGAAAGGTCAGGGCTCGACATC, for which the PBM binding z-score is 1.91 in [1]; 1.97 in [2]; 0.171 in experiment [3]; -0.651 in experiment [4]; 2.95 in experiment [5]; 4.44 in experiment [6]. For the same sequence, the PBM binding z-score in experiment [7] came out at 0.147; in experiment [8], 4.93; in experiment [9] it was 0.454; in experiment [10], 4.4; in experiment [11], 4.94; in experiment [12], 4.98. For the same sequence, the PBM binding z-score in experiment [13] came out at 5.69; in experiment [14], 1.1; in experiment [15], 4.39; in experiment [16], 3.83; in experiment [17], 2; in [18] it was 0.976.
Take ACTTACGGGTCAACGAGATTATAGCACGCGTATA: the PBM binding z-score worked out at 3.56 in experiment [1]; 4.11 in experiment [2]; 1.69 in experiment [3]; 2.1 in [4]; 2.79 in experiment [5]; 3.31 in experiment [6]. Also, the PBM binding z-score is 0.376 in experiment [7]; 4.37 in experiment [8]; 1.47 in experiment [9]; 4.23 in [10]; 2.96 in experiment [11]; 5.12 in experiment [12]. The PBM binding z-score in experiment [13] came out at 4.89; in experiment [14], 2.05; in experiment [15], 5.72; in experiment [16], 2.67; in [17] it was 0.499; in experiment [18] it was 1.35.
